From the supplement of paper PMC12339681
Structures can show the parent of a compound that is named as a salt.

Test system: PBMC-derived induced microglia-like cells (piMGLC)
Assay: synaptosome phagocytic index relative to DMSO control (fraction of DMSO); higher = more phagocytosis
Settings: concentration: 10 uM (2 uM for compounds listed in Table S2); pretreatment time: 24 h; assay time: 3 h

| Structure (SMILES) | synaptosome phagocytic index |
| --- | --- |
| C[C@@H]1O[C@@H]1P(=O)(O)O [Fosfomycin_(sodium)] | 1.11 |
| Cn1c(OCC2CCC(C(F)(F)F)CC2)nn2c(C3CCOCC3)ncc2c1=O (stereo unspecified) | 0.831 |
| CCC(=N\O)/C(C)=C/c1ccc(F)cc1 | 0.93 |
| O=C1NC(c2ccccc2)(c2ccccc2)C(=O)N1COP(=O)(O)O [Fosphenytoin_(disodium)] | 0.487 |
| CN(C)CC(c1ccc(O)cc1)C1(O)CCCCC1 (stereo unspecified) [Desvenlafaxine_(succinate_hydrate)] | 1.11 |
| CC(C)(C)C(=O)NCCCC(=O)O [Pivagabine] | 0.829 |
| CCc1nn(CCCN2CCN(c3cccc(Cl)c3)CC2)c(=O)n1CCOc1ccccc1 [Nefazodone_(hydrochloride)] | 1.37 |
| Nc1cc(C(F)F)c(-c2nc(N3C4CCC3COC4)nc(N3C4CCC3COC4)n2)cn1 | 0.347 |
| CCc1c(C)[nH]c2c1C(=O)C(CN1CCOCC1)CC2 (stereo unspecified) [Molindone_(hydrochloride)] | 0.64 |
| O=C1CCc2ccc(OCCCCN3CCN(c4cccc(Cl)c4Cl)CC3)cc2N1 [Aripiprazole] | 0.885 |
| CCN(C(=O)c1c(O)c2c(Cl)cccc2n(C)c1=O)c1ccccc1 [Laquinimod] | 0.888 |
| Nc1ccccc1NC(=O)c1ccc(CNC(=O)OCc2cccnc2)cc1 [Entinostat] | 0.753 |
| COc1ccc2c3c1O[C@H]1C[C@@H](O)C=C[C@@]31CCN(C)C2 [Galanthamine] | 0.617 |
| CC(C)Cc1ccc(C(C)C(=O)O)cc1 (stereo unspecified) [Ibuprofen] | 0.74 |
| CC(=O)c1c(C)c2cnc(Nc3ccc(N4CCNCC4)cn3)nc2n(C2CCCC2)c1=O [Palbociclib_(isethionate)] | 0.421 |
| NC(=O)c1cn(Cc2c(F)cccc2F)nn1 [Rufinamide] | 0.654 |
| CCC1(C)CC(=O)NC1=O (stereo unspecified) [Ethosuximide] | 0.869 |
| NC(=O)NO [Hydroxyurea] | 0.555 |

| Structure (SMILES) | synaptosome phagocytic index |
| --- | --- |
| CC(CN(C)C)CN1c2ccccc2CCc2ccccc21 (stereo unspecified) [Trimipramine_(maleate)] | 0.449 |
| COc1cc2ncnc(Nc3cccc(Cl)c3F)c2cc1OC(=O)N1CCN(C)C[C@H]1C [Zorifertinib] | 0.285 |
| O=C(O)CCCc1ccccc1 [Sodium_4-phenylbutyrate] | 0.996 |
| NCc1c[nH]c(=S)n1[C@H]1CCc2c(F)cc(F)cc2C1 [Nepicastat_(hydrochloride)] | 0.936 |
| COc1cc(C(=O)Nc2cc(OC(F)(F)F)ccc2-n2cncn2)ccc1OCC1CC1 | 0.921 |
| N[C@H](C(=O)O)[C@@H]1CC(Cl)=NO1 [Acivicin] | 0.68 |
| Cc1nc2c([nH]1)-c1ccccc1N(C(=O)c1ccc(NC(=O)c3ccccc3-c3ccccc3)cc1)CC2 [Conivaptan_(hydrochloride)] | 0.827 |
| CCN1CCN(Cc2ccc(-c3cc4c(N[C@H](C)c5ccccc5)ncnc4[nH]3)cc2)CC1 | 0.0989 |
| CC12CC3CC(C)(C1)CC(N)(C3)C2 [Memantine_(hydrochloride)] | 0.724 |
| NCC(=O)CCC(=O)O [5-Aminolevulinic_acid_(hydrochloride)] | 0.444 |
| CC(C)c1ccc(NC(=O)c2c(-c3cc(F)ccc3F)ccnc2N2CC[C@H](F)C2)cn1 [Nav1.1_activator_1] | 0.451 |
| CS(=O)(=O)OCCCCOS(C)(=O)=O [Busulfan] | 0.829 |
| O=C1N=C(O)NC1(c1ccccc1)c1ccccc1 [Phenytoin_(sodium)] | 0.725 |
| Cn1cc(-c2ccncc2)c(-c2ccc(OCc3ccc4ccccc4n3)cc2)n1 [Mardepodect_(hydrochloride)] | 0.503 |
| CC(C)c1c(C(=O)Nc2ccccc2)c(-c2ccccc2)c(-c2ccc(F)cc2)n1CC[C@@H](O)C[C@@H](O)CC(=O)O [Atorvastatin_(hemicalcium_salt)] | 0.823 |
| CC[C@H](NC(=O)c1c(C)c(-c2ccccc2)nc2ccccc12)c1ccccc1 | 0.907 |
| C[C@@H]1CN(c2cccnc2F)C(=O)c2cc(COc3ccc(Cl)cn3)nn21 | 1.13 |
| Cc1nc(-c2cccnc2)sc1C(=O)Nc1ccccc1-c1cn2c(CN3CCOCC3)csc2n1 | 0.157 |
